According to the supplement of paper PMC9262897, “Low-cost anti-mycobacterial drug discovery using engineered E. coli” (Nature Communications, 2022):
Counter-ions that a name gives are not always drawn. ± gives the standard deviation of the averaged measurements.

How the values were obtained:
Experiment in all cases: growth (OD600 after 10 h); higher = more growth (less inhibition)
[1] = system: E. coli TESEC Alr+ wild-type control; settings: compound 0.1 mM; raw OD600 reference: median of DMSO wells 0.241, cell-free background 0.041
Protocol: (§1)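 TESEC Mtb Alr E. coli, or the Alr+ wild-type control, in 384-well plates with Prestwick library compounds at 0.1 mM and 1% DMSO, across arabinose induction levels of 1E3 to 1E7 nM. Growth is read as OD600 after 10 h at 37 °C in triplicate biological replicates.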

E. coli TESEC Mtb Alr [2] = settings: compound 0.1 mM
Protocol: as §1

E. coli TESEC Mtb Asd = settings: compound 0.1 mM
Protocol: (§2)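 TESEC E. coli strains in which the native enzyme is deleted and replaced by arabinose-inducible Mtb Asd, DapB, CysH or TrpD, each grown in its selective medium. Strains were screened against the Prestwick library at 0.1 mM and 1% DMSO in 384-well format at low and high arabinose induction. Growth is read as OD600 after 10 h in triplicate.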

E. coli TESEC Mtb DapB = settings: compound 0.1 mM
Protocol: as §2

[3] = system: E. coli TESEC Alr+ wild-type control; settings: compound 0.1 mM; raw OD600 reference: median of DMSO wells 0.49, cell-free background 0.052
Protocol: (§3)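 TESEC Mtb Alr E. coli (ΔaraC ΔtolC ΔentC Δalr ΔdadX, arabinose-inducible Mtb Alr) or the Alr+ wild-type control strain, grown in defined M9-fructose medium without D-alanine in 96-well plates with Prestwick library compounds at 0.1 mM and 1% DMSO. Low Alr induction is 0.1 µM arabinose and high induction is 10 mM arabinose.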

E. coli TESEC Mtb Alr [4] = settings: compound 0.1 mM; remark: listed apart in the source
Protocol: as §3

[5] = arabinose 1000 nM, raw OD600 reference: median of DMSO wells 0.294, cell-free background 0.041
[6] = arabinose 10000 nM, raw OD600 reference: median of DMSO wells 0.264, cell-free background 0.041
[7] = arabinose 100000 nM, raw OD600 reference: median of DMSO wells 0.201, cell-free background 0.041
[8] = arabinose 1000000 nM, raw OD600 reference: median of DMSO wells 0.193, cell-free background 0.041
[9] = arabinose 10000000 nM, raw OD600 reference: median of DMSO wells 0.146, cell-free background 0.041
[10] = arabinose induction (level): High, raw OD600 reference: median of DMSO wells 0.331, cell-free background 0.041
[11] = arabinose induction (level): Low, raw OD600 reference: median of DMSO wells 0.417, cell-free background 0.041
[12] = arabinose induction (level): High, raw OD600 reference: median of DMSO wells […], cell-free background 0.041
[13] = arabinose induction (level): Low, raw OD600 reference: median of DMSO wells 0.227, cell-free background 0.041
[14] = arabinose 100 nM, raw OD600 reference: median of DMSO wells 0.413, cell-free background 0.052
[15] = arabinose 10000000 nM, raw OD600 reference: median of DMSO wells […], cell-free background 0.052

Compound	growth [1]	growth (E. coli TESEC Mtb Alr [2]; [5])	growth (E. coli TESEC Mtb Alr [2]; [6])	growth (E. coli TESEC Mtb Alr [2]; [7])	growth (E. coli TESEC Mtb Alr [2]; [8])	growth (E. coli TESEC Mtb Alr [2]; [9])	growth (E. coli TESEC Mtb Asd; [10])	growth (E. coli TESEC Mtb Asd; [11])	growth (E. coli TESEC Mtb DapB; [12])	growth (E. coli TESEC Mtb DapB; [13])	growth [3]	growth (E. coli TESEC Mtb Alr [4]; [14])	growth (E. coli TESEC Mtb Alr [4]; [15])
NCCNCCNCCNCCN [Tetraethylenepentamine pentahydrochloride]	0.273 ± 0.0096	0.313 ± 0.013	0.263 ± 0.0027	0.217 ± 0.028	0.181 ± 0.011	0.136 ± 0.0077	0.337 ± 0.074	0.441 ± 0.0047	0.196 ± 0.003	0.22 ± 0.015	0.4747 ± 0.0042	0.414 ± 0.0053	0.303 ± 0.01
Cc1c(N)c(=O)n(-c2ccccc2)n1C [Ampyrone]	0.25 ± 0.0062	0.289 ± 0.008	0.267 ± 0.019	0.217 ± 0.02	0.187 ± 0.0029	0.146 ± 0.007	0.368 ± 0.033	0.446 ± 0.01	0.175 ± 0.0078	0.209 ± 0.011	0.457 ± 0.017	0.414 ± 0.0049	0.3598 ± 0.0033
Cn1c([N+](=O)[O-])cnc1COC(N)=O [Ronidazole]	0.226 ± 0.0055	0.296 ± 0.007	0.27 ± 0.0076	0.161 ± 0.0087	0.149 ± 0.0036	0.164 ± 0.0025	0.241 ± 0.036	0.338 ± 0.016	0.187 ± 0.0036	0.253 ± 0.031	0.458 ± 0.0079	0.4333 ± 0.0022	0.285 ± 0.011
CC(=O)Nc1ccc(O)cc1 [Acetaminophen]	0.251 ± 0.0034	0.315 ± 0.0071	0.277 ± 0.0034	0.202 ± 0.0068	0.188 ± 0.0053	0.162 ± 0.0048	0.473 ± 0.034	0.455 ± 0.0071	0.215 ± 0.018	0.251 ± 0.027	0.559 ± 0.083	0.407 ± 0.015	0.335 ± 0.011
Cc1ccccc1N1C(=O)c2cc(S(N)(=O)=O)c(Cl)cc2NC1C (stereo unspecified) [Metolazone]	0.214 ± 0.0042	0.226 ± 0.031	0.258 ± 0.0029	0.214 ± 0.0094	0.136 ± 0.004	0.1376 ± 0.00093	0.386 ± 0.049	0.422 ± 0.091	0.199 ± 0.038	0.254 ± 0.087	0.481 ± 0.062	0.4 ± 0.018	0.292 ± 0.011
C#C[C@]1(OC(C)=O)CC[C@H]2[C@@H]3CCC4=CC(=NO)CC[C@@H]4[C@H]3CC[C@@]21CC (mixture of isomers) [Norgestimate]	0.134 ± 0.0062	0.123 ± 0.0052	0.0585 ± 0.0036	0.136 ± 0.0049	0.0563 ± 0.0053	0.111 ± 0.0098	0.0829 ± 0.015	0.0714 ± 0.019	0.126 ± 0.0075	0.0826 ± 0.025	0.185 ± 0.0039	0.263 ± 0.013	0.0794 ± 0.012
CCCCOC(=O)c1ccc(N)cc1 [Butamben]	0.194 ± 0.0098	0.23 ± 0.018	0.277 ± 0.0069	0.186 ± 0.011	0.233 ± 0.0061	0.16 ± 0.0031	0.566 ± 0.058	0.304 ± 0.11	0.23 ± 0.086	0.218 ± 0.07	0.452 ± 0.0073	0.36 ± 0.026	0.344 ± 0.018
